Screens as filed in PubChem.
Sampled rows, rich in hits. Any-hit rate of the full collection: about 1.9%.
PrPC surface inh: cell surface PrPC inhibition, primary TR-FRET screen | P04156 | TR-FRET read-out | inhibition, % at 13.8 µM | actives 0.43% (n = 370,000) | AID 720596; in the data active means inhibition above about 24%; further: 0% = median of the test wells and 100% = reference compound wells
BJeLR lethal: kills HRASV12-expressing BJeLR cells. inhibition, % (test concentration not listed). BJeLR (HRASV12) viability, CellTiter-Glo ATP luminescence, 48 h. actives 0.17% (n = 300,000); in the data active means inhibition above about 50%
PriA SSB inh: inhibitors of Klebsiella pneumoniae PriA binding to SSB C-terminal tail | AlphaScreen SSBct-PriA binding, biotinylated peptide | actives 0.6% (n = 430,000) | inhibition, % at 33 µM; in the data active means inhibition mostly above about 37%, no sharp cut-off; inactive means mostly below about 20%;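 further: plate controls were negative control peptide for no effect and reference peptide for full effect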
PrP 5UTR inh: suppresses PrP 5' UTR mRNA reporter expression; cell-based PrP 5' UTR mRNA reporter, plate reader; inhibition, % (no concentration beside the values); actives 0.35% (n = 340,000); in the data active means inhibition above about 52%; further: 0 = median of the neutral control wells
PfHsp40 rescue: restores yeast growth despite PfHsp40 toxicity | growth rescue, % at 12.5 µM | S. cerevisiae expressing PfHsp40, growth rescue, ATP luminescence | actives 0.68% (n = 340,000) | AID 504582; in the data active means growth rescue above about 28%, passing the limit was not always enough;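 further: yeast W303a lacking pdr1 and pdr3 grown in galactose medium; growth measured after three days at 30 °C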
RecA intein inh: inhibitors of M. tuberculosis RecA intein splicing. P9WHJ3. cell-free RecA intein splicing, fluorescence. inhibition, % (no concentration beside the values). actives 0.75% (n = 290,000). AID 2221; in the data active means inhibition above about 30%;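 further: 0% = vehicle wells and 100% = reference inhibitor control wells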
Target sequence (P9WHJ3 whole entry, looked up): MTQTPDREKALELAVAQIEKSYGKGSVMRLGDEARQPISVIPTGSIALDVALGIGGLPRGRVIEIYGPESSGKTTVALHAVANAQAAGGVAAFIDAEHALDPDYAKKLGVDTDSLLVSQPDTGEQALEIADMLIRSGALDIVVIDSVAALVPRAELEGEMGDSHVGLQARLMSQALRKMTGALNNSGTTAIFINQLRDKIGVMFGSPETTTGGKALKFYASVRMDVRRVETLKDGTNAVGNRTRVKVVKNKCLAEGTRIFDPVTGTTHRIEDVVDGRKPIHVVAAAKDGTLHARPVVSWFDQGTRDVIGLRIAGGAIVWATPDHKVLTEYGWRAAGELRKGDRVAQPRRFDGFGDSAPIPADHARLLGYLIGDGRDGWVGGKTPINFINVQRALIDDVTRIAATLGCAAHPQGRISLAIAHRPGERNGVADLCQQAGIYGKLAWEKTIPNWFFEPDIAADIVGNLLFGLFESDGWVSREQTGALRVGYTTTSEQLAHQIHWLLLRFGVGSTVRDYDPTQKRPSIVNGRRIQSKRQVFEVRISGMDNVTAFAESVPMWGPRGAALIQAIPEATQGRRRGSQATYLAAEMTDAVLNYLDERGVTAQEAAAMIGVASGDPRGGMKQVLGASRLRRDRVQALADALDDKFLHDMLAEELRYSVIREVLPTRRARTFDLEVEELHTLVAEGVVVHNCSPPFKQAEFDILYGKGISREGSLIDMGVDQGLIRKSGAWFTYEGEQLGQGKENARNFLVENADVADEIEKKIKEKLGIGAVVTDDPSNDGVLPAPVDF
* marks the source's active call; other numbers are inactive results; / = no result given.

SMILES	PrPC surface inh	BJeLR lethal	PriA SSB inh	PrP 5UTR inh	PfHsp40 rescue	RecA intein inh
O=C(Cc1nnc(-c2cnccn2)o1)N1CCc2ccccc2C1	/	/	-2	/	/	/
CC(C)=CCc1c(O)ccc(C(=O)Cc2ccccc2)c1O	10	0	-23	-26	611*	15
O=C(CCc1ccccc1F)NC1CCN(c2nccs2)C1 (stereo not drawn)	/	/	1	/	/	/
Cc1cc(C(=O)n2nnc3ccccc32)ccc1[N+](=O)[O-]	/	/	-13	/	/	/
CCOC(=O)Cc1[nH]nc2c1C(Cc1ccccc1)C(C#N)=C(N)O2 (stereo not drawn)	-2	-3	-5	-2	-1	28
CN1CCN(c2ccc([N+](=O)[O-])cc2C(=O)c2ccc(Br)cc2)CC1	-15	-3	-8	-32	-1	-3
O=C(O)CSCc1ccc(O)c2ncccc12	/	/	61	/	/	/
Cc1ccc(OC2CCN(C(=O)C3CC(=O)N(c4ccc(F)cc4)C3)CC2)nn1 (stereo not drawn)	/	/	8	/	/	/
COc1ccccc1NC(=O)C1=C(C)Nc2nc(-c3cccs3)nn2C1c1ccccc1[N+](=O)[O-] (stereo not drawn)	/	/	35*	/	/	/
O=C(NC(Nc1ncc(S(=O)(=O)c2ccc([N+](=O)[O-])cc2)s1)(C(F)(F)F)C(F)(F)F)c1ccc(Cl)cc1	-22	70*	8	-12	0	6
CC1Oc2ccccc2N(Cc2ccccc2Cl)C1=O (stereo not drawn)	/	14	-10	-6	-1	1
COc1ccc(CN=Cc2c(O)[nH]c3ccccc23)cc1	3	-1	1	-27	0	0
COc1ccc(NC(=O)CSc2ccc(NC(=O)c3cccs3)nn2)cc1OC	/	/	-4	/	/	/
O=C(Nc1nnc(-c2ccco2)o1)C1CC(=O)N(c2ccccc2)C1 (stereo not drawn)	/	/	65*	/	/	/
CC(C)CS(=O)(=O)C1=NN2C(=N)/C(=C\c3ccc(OC(=O)c4ccco4)cc3)C(=O)N=C2S1	-3	4	-7	-7	1	40*
COc1ccc(CN(CC(=O)N2CCc3ccccc32)S(=O)(=O)c2cccnc2)cc1	/	/	6	/	/	/
O=[N+]([O-])c1ccc(N2CCNCC2)c2ncccc12	/	3	53*	/	/	1
Nc1nc(-c2ccccn2)cs1	/	/	94*	/	/	/
CC(=NNc1nc2ccccc2o1)c1ncccn1	20	/	101*	-6	20	/
O=C(CNC(=O)c1ccc(Br)o1)NCc1ccc(Cl)cc1Cl	7	-1	11	-3	52*	-8
CN(C[C@H]1Cc2ccccc2CO1)S(=O)(=O)c1ccc(OCC(N)=O)cc1	/	/	-10	/	/	/
O=C(Nc1cccs1)N1CCC(CSCc2ccco2)CC1	/	/	18	/	/	/
Cc1oncc1C(=O)NCCn1ccnc1-c1ncccn1	/	/	46*	/	/	/
C=CCN=C1NN=C(c2cc(C)n(CCOC)c2C)CS1	11	20	-3	46	0	3
Cc1nn(C2CCS(=O)(=O)C2)c2nc(-c3ccco3)cc(C(=O)NCc3cccs3)c12 (stereo not drawn)	/	/	1	/	/	/
SMILES	PrPC surface inh	BJeLR lethal	PriA SSB inh	PrP 5UTR inh	PfHsp40 rescue	RecA intein inh
COc1ccc(S(=O)(=O)NC2CCCCC2)c(C)c1C	2	6	-16	0	86*	3
CC1CCc2c(sc(NC(=O)CCSc3ccc(Cl)cc3)c2C(N)=O)C1 (stereo not drawn)	/	/	4	/	/	/
O=C1NC(=O)C(=Cc2ccccc2OCCOc2ccc([N+](=O)[O-])cc2)C(=O)N1	/	/	-14	-20	45*	/
O=C(NNC1=C(C(=O)C(F)(F)F)CCC1)c1cccc(Cl)c1	7	6	14	-27	54*	28
CCOC(=O)Cn1c(=NC(=O)c2cc3ccccc3oc2=O)sc2cc([N+](=O)[O-])ccc21	/	/	4	/	/	/
NC(=NOC(=O)c1ccc(Br)cc1)c1cccc([N+](=O)[O-])c1	/	/	4	/	/	/
COc1ccc(NC(=O)/C(C#N)=C/c2ccc[nH]2)c(OC)c1	-1	-3	-19	-25	1	0
Cc1cccc(C2=NN(c3ccccc3)[C@@H](C(=O)N3CCOC3=O)[C@@H]2C)c1	3	/	-53	-13	33*	/
COC(=O)[C@@H]1C(c2ccccc2)(c2ccccc2)[C@@]1(C)C(=O)OC	12	4	-6	-27	1	3
N#C/C(=C\c1c(Cl)cccc1Cl)c1nn(-c2ccccc2)c(-n2cccc2)c1C#N	-1	-7	6	-1	-1	25
O=C(NC1=C(Nc2ccc(F)cc2)C(=O)c2ccccc2C1=O)c1ccc(Cl)cc1	-9	-14	9	-28	1	59*
S=C(Nc1ccc(Cl)cc1)Nc1cccc2cnccc12	-7	15	5	-32	105*	6
Oc1ccccc1C(Nc1nccs1)c1ccc2cccnc2c1O (stereo not drawn)	16	40	66*	25	-2	-7
CCC(=O)Nc1ccc(S(=O)(=O)NCC2CCN(C(C)C)CC2)c(C)c1	/	/	3	/	/	/
CCOc1ccccc1OCCN1CCC(Cc2ccccc2)CC1	-2	8	-2	-14	-2	1
CC(O)CNc1ncnc2nc[nH]c12 (stereo not drawn)	-1	-13	-8	-20	2	-1
COc1ccc(C(=O)CC(=O)c2ccc(F)cc2)cc1	-4	-6	-8	/	/	4
COc1ccc2cc(C[C@@H]3CC[C@@H](CNC(N)=O)O3)ccc2c1	2	/	-9	-28	38*	/
CN1CCN(c2ccc([N+](=O)[O-])cc2C(=O)N2CCOCC2)CC1	-11	4	-27	-2	0	2
CC(C)(C)c1ccc(OCCn2cnc(Cl)c2Cl)cc1	/	/	98*	/	/	/
COc1cc(OC)cc(C(=O)N(CCCn2ccnc2)c2nc3cc(C)cc(C)c3s2)c1	/	/	40*	/	/	/
COc1ccc(-c2cc(=O)oc3cc(OCC(=O)NCCCn4ccnc4)ccc23)cc1	-18	1	3	-13	1	6
O=c1[nH]cc(N=Cc2cc([N+](=O)[O-])ccc2O)c(=O)[nH]1	/	7	/	/	/	50*
COc1ccccc1NS(=O)(=O)c1cccc(NC(=O)Nc2ccccc2)c1	20	2	13	-14	0	1
Cc1noc(C)c1CSc1nc2scc(-c3ccco3)c2c(=O)n1-c1ccccc1	/	/	-16	/	/	/
SMILES	PrPC surface inh	BJeLR lethal	PriA SSB inh	PrP 5UTR inh	PfHsp40 rescue	RecA intein inh
O=C(NCc1ccnc(N2CCOCC2)c1)c1ncc(-c2ccc(F)cc2)o1	/	/	-17	/	/	/
CC(C)(Oc1ccc(Cl)cc1)C(=O)NCCNc1ccc(Nc2ccccn2)nn1	/	/	31*	/	/	/
O=C(CSc1n[nH]c(-c2ccccn2)n1)Nc1ccccc1F	-7	6	50*	-13	0	0
O=C1C2=C(NC(=S)NC2c2ccc(Cl)cc2)NC(c2ccc(Cl)cc2)N1c1ccc(Cl)cc1 (stereo not drawn)	2	-5	-7	-4	-1	37*
Cc1ccc(Cn2cc(C(=O)NNC(=O)NC(C)(C)C)ccc2=O)cc1	/	/	-6	/	/	/
O=C(O)c1cc(-c2ccc(N3CCOCC3)cc2)nn1-c1ccc(F)cc1F	8	-5	8	-20	40*	2
Cc1ccc(NC2=C(N3CCOCC3)C(=O)c3ccccc3C2=O)cc1	-15	11	7	12	0	41*
